A selection: hits, their analogues and other compounds. The true share with any hit is near 1.2%.
TRPV1 agonist: human TRPV1 agonism | activation, % at 8.33 µM | TRPV1-expressing cells, Fluo-8 calcium influx, agonist mode | 320,000 tested, 0.19% active | Q8NER1; in the data active = activation above about 80%; inconclusive = between about 30% and that limit
Target sequence (Q8NER1 whole entry, looked up): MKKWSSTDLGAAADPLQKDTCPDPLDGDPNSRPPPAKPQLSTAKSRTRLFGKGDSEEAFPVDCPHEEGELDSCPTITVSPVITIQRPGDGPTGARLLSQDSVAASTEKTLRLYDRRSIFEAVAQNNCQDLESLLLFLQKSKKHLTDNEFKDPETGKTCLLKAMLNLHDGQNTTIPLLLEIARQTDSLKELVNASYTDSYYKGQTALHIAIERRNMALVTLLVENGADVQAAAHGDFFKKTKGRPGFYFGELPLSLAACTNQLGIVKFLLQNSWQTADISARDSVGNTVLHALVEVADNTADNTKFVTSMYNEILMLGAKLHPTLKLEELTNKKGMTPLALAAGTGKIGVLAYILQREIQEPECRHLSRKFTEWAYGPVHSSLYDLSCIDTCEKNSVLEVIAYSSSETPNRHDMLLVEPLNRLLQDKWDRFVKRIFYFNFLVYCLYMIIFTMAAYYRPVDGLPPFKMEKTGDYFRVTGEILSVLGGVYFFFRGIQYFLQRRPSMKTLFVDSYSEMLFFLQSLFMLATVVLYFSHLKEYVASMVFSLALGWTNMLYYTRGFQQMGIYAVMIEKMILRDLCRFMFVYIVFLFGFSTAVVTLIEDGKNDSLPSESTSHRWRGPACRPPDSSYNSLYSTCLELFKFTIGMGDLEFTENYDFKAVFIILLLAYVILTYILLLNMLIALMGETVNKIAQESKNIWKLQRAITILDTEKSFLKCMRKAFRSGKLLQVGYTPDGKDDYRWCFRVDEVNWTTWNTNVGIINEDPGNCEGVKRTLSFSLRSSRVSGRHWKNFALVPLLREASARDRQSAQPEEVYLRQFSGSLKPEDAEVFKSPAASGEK
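TRPV1-expressing cells were cultured overnight at 35.5C and loaded with Fluo-8 calcium dye for 40 to 90 min at room temperature. After a 10 s baseline, compound was added and calcium influx was read kinetically for 3 min (ex 480/em 520 nm).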
KCNH2 3.1 block: inhibitors of human KCNH2 3.1 potassium channel isoform | 340,000 tested, 0.95% active | activity change, % (tested at about 1.8 µM) | U2OS KCNH2 3.1, thallium flux FluxOr; stronger effect = lower value | AID 720553;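 active = maximum activity change below -70%; inconclusive = maximum activity change from -70% to -50%; inactive = maximum activity change above -50%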;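 also: thallium influx rate constant from kinetic fluorescence after stimulation buffer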
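U2OS cells transduced with KCNH2 3.1 mutant virus (1.77 x 10^8 /mL, 4 h), plated overnight at 37 C, loaded 45 min with FluxOr dye plus Red40 quencher. Thallium flux rate constant from kinetic reads after stimulation buffer, normalised to controls.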
KCNH2 WT inh: blocks the wildtype human KCNH2 potassium channel; Q12809; U2OS, BacMam KCNH2, thallium flux FluxOr; stronger effect = lower value; activity change, % at 1.84 µM; 340,000 tested, 0.37% active;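 active = maximum activity change below -70%; inconclusive = maximum activity change between -70% and -50%; inactive = maximum activity change above -50%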
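U2OS cells were transduced with wild-type KCNH2 virus (2.03 x 10^8 / mL) for 4 h at room temperature, then cultured overnight at 37 C. Thallium flux was read with FluxOr dye. Rate constants were normalized to DMSO controls.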
TRPV1 PAM: enhances activation of the human vanilloid receptor TRPV1. 320,000 tested, 0.02% active. potentiation, % at 8.33 µM. TRPV1-expressing cells, Fluo-8 calcium influx, capsaicin EC20 potentiation. Q8NER1. AID 540277; in the data active = potentiation above about 80%; inconclusive = between about 30% and that limit
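Fluo-8 calcium influx in TRPV1-expressing cells, kinetic read (ex 480/em 520 nm). Compound added and read 3 min for agonist activity, followed by capsaicin at EC20 final and 2 min further read for enhancement.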
Large screens that a line does not name were inactive.

COc1cc(OC)c(OC)cc1CCC(C)NCCC(c1ccccc1)c1ccccc1 (stereo not drawn)	KCNH2 3.1 block -92, KCNH2 WT inh inconclusive
OC(COc1ccccc1Cl)CN1CCN(CC(O)COc2ccccc2Cl)CC1 (stereo not drawn)	KCNH2 3.1 block -82, KCNH2 WT inh inconclusive
COc1ccc(Cn2c(CCC(=O)O)nc3cccnc32)cc1	KCNH2 3.1 block -72
CCN(C[C@H]1N[C@@](C)(C(=O)OC)[C@H]2C(=O)N(C)C(=O)[C@@H]12)C(=O)COc1ccccc1	KCNH2 WT inh -218.2 (no result: TRPV1 agonist, TRPV1 PAM)
COc1ccc(CN2CCN(Cc3cccc(Oc4ccccc4)c3)CC2)c(OC)c1OC	KCNH2 3.1 block -73.4, KCNH2 WT inh inconclusive
O=C(Nc1ccccc1N1CCN(C(=O)c2ccc(Cl)cc2)CC1)c1ccc2c(c1)OCO2	KCNH2 3.1 block -82
COc1cccc(CNC(=O)CN(C)S(=O)(=O)c2cccc3cccnc23)c1	none
Cc1ccc(-c2nc(CS(=O)(=O)CC(=O)NCCN3CCOCC3)c(C)o2)cc1	KCNH2 WT inh -187
CCOC(=O)C1(Cc2cccc(OC)c2)CCN(CCO)CC1	none
Cc1cccc(N2CCN(C(=O)N3CCCCC3)CC2)c1C	TRPV1 agonist 82
CCOC(=O)C1CCCN(CC(O)COc2ccccc2C(C)=O)C1 (stereo not drawn)	none
CSCC[C@H]1COC[C@@H](Cc2ccccc2)N1c1ccccc1	none (no result: TRPV1 agonist, TRPV1 PAM)
Cc1[nH]n(-c2ccc([N+](=O)[O-])cc2)c(=O)c1C=NCCN1CCN(C(=O)c2ccc(F)cc2)CC1	none
Cc1ccc(NC(=O)CN2C(=O)C(=O)N(C3CCCC3)C2=O)c(Cl)c1	none
Cc1ccc2c(c1)S(=O)(=O)N(C)C(c1ccccc1)=C2	none (no result: TRPV1 agonist, TRPV1 PAM)
COCCCNCCCCOc1ccc(OCc2ccccc2)cc1	KCNH2 3.1 block -76.8
CCOc1ccc(C(C)NC(=S)NCc2ccc(F)cc2)cc1 (stereo not drawn)	TRPV1 agonist 86
CCN(CC)CCCN(C(=O)c1ccco1)c1nc(-c2ccc(Cl)cc2)cs1	KCNH2 3.1 block -80
NC(=O)COC(=O)CC(c1ccccc1)c1ccccc1	KCNH2 3.1 block -94.1
N=c1n(CC(=O)c2ccc(Br)cc2)c2ccccc2n1Cc1ccccc1	KCNH2 3.1 block -84
COc1ccc(C(=O)NC(=S)Nc2ccc(N3CCCC3)cc2)cc1	KCNH2 3.1 block -89.2
CC(C)CCn1cnc2c(cnn2-c2ccc(F)cc2)c1=O	KCNH2 3.1 block -136.7, KCNH2 WT inh -181.2
CC1(C)NC(=O)N(CC(O)CN(Cc2ccccc2)Cc2ccccc2)C1=O (stereo not drawn)	TRPV1 agonist 82.5
Cc1ccc(-n2ncc3c2CCCC3NC(=O)c2csnn2)cc1C (stereo not drawn)	TRPV1 agonist inconclusive, KCNH2 WT inh -89
O=C(c1ccco1)N(CCCN1CCOCC1)c1nc(-c2ccc(Cl)cc2)cs1	none
CCN(CC(=O)NCc1cccs1)C(=O)c1cccc(S(=O)(=O)N2CC(C)OC(C)C2)c1 (stereo not drawn)	KCNH2 3.1 block -156, KCNH2 WT inh -131 (no result: TRPV1 agonist, TRPV1 PAM)
COc1ccc(Nc2nc(NCc3ccco3)nc(N3CCOCC3)n2)cc1	TRPV1 agonist 85.8
Cc1cc(C(=O)OCC(=O)N2CCC(C)CC2)c2ccccc2n1	none (no result: TRPV1 agonist, TRPV1 PAM)
C[N+](C)(C)CCC(=O)N1C/C(=C/c2ccccc2)C(=O)/C(=C\c2ccccc2)C1	none (no result: TRPV1 agonist, KCNH2 3.1 block, TRPV1 PAM)
CCOc1ccc2c(c1)C(c1ccc(C)cc1)=NNC(c1ccc(OC)cc1)=N2	KCNH2 3.1 block -93.7
O=C(CCCn1c(=S)[nH]c2ccsc2c1=O)NCc1ccco1	none
OCCCNCc1ccc(N(c2ccccc2)c2ccccc2)cc1	none
CCOC(=O)c1cnc(SCc2cccc3ccccc23)nc1N	KCNH2 3.1 block -133
CO/N=C/c1ccc(N2CCN(C(=O)c3ccc(F)cc3)CC2)c([N+](=O)[O-])c1	KCNH2 3.1 block -102
COc1ccc(-c2[nH]ncc2CNCCn2cccn2)c(F)c1	KCNH2 3.1 block -138
O=c1oc2ccc3ccccc3c2cc1-c1nnc(-c2ccccc2)o1	none
CCOC(=O)C(Cc1cc(N)c(Oc2ccc(OC)cc2)c(N)c1)NC(C)=O (stereo not drawn)	none (no result: TRPV1 agonist, TRPV1 PAM)
COc1ccc(C(=O)NC(=S)NNC(=O)c2ccccc2C)cc1	none (no result: TRPV1 agonist, TRPV1 PAM)
O=C(NN1C(=O)C2C3C=CC(C3)C2C1=O)c1cccc(Cl)c1 (stereo not drawn)	KCNH2 WT inh -78
C[C@H](CO)N1C[C@H](C)[C@@H](CN(C)C(=O)NC2CCCCC2)Oc2ccc(NC(=O)C3CC3)cc2C1=O	none (no result: TRPV1 agonist, TRPV1 PAM)
CCN(CC)CCCN(C(=O)c1ccco1)c1nc(-c2ccc(C)cc2)cs1	KCNH2 3.1 block -94
COc1ccc(-c2onc(C)c2-c2cscn2)c(O)c1	none
CCn1c(NCc2ccccc2NS(=O)(=O)c2ccc(C)cc2)nc2ccccc21	none
O=C(Nc1ccc(F)c(F)c1)c1cc(S(=O)(=O)N2CCN(c3ccccn3)CC2)ccc1F	KCNH2 3.1 block -78
CC(=O)Nc1ccc(S(=O)(=O)NCCC(=O)NC(C)c2cccs2)cc1 (stereo not drawn)	none (no result: TRPV1 agonist, TRPV1 PAM)
NS(=O)(=O)c1ccc(CCNCc2ccccc2OCc2ccc(Cl)cc2)cc1	KCNH2 3.1 block -70.9
O=C(NN1C(=O)C2C3C=CC(C4CC34)C2C1=O)c1ccc(Cl)c(Cl)c1 (stereo not drawn)	none
N#Cc1ccccc1S(=O)(=O)N1CCN(C(=O)C2CC(=O)N(c3ccc4c(c3)OCCO4)C2)CC1 (stereo not drawn)	KCNH2 3.1 block -75 (no result: TRPV1 agonist, TRPV1 PAM)
O=C(Nc1ccc2c(c1)OCO2)C1CCN(C(=O)CSc2ncnc3ccccc23)CC1	TRPV1 agonist 80.8
Cc1ccc(S(=O)(=O)Nc2cc(Br)cc3cccnc23)cc1	none (no result: KCNH2 3.1 block, KCNH2 WT inh)
Cc1ccc(/C=C/C(=O)N2CCc3ccccc3C2)cc1	TRPV1 agonist 80.4
COc1ccc2c(c1OC)CN(C)CCc1cc3c(cc1C(=O)C2)OCO3	KCNH2 3.1 block -84
O=S(=O)(Nc1cccc2ccccc12)c1cccc2ccccc12	none (no result: KCNH2 3.1 block, KCNH2 WT inh)
CCC(CC)NC(=O)Nc1ccccc1C(F)(F)F	KCNH2 WT inh -111.6
COc1ccccc1NCCC(=O)OCC(=O)Nc1ccccc1Cl	KCNH2 3.1 block -209.5, KCNH2 WT inh -106.4 (no result: TRPV1 agonist, TRPV1 PAM)
COc1ccc(C2=NS(=O)(=O)N(C)C(C(=O)N3CCC(C)CC3)=C2)cc1	KCNH2 3.1 block -112.5
O=C1NC(=O)C(c2ccccc2)(C2CCCC2)N1 (stereo not drawn)	none (no result: TRPV1 agonist, TRPV1 PAM)
O=c1[nH]cc(CN2CCOCC2)c(=O)[nH]1	KCNH2 3.1 block -81.8 (no result: TRPV1 agonist, TRPV1 PAM)
Nn1c(=S)[nH]c2sc3c(c2c1=O)CCCC3	none (no result: TRPV1 agonist, TRPV1 PAM)
CCOC(=O)C1CCCN(C(=O)C2CCN(C(=O)Nc3ccccc3)CC2)C1 (stereo not drawn)	none
O=C(COC(=O)Cc1c(F)cccc1Cl)NCc1ccc2c(c1)OCO2	none (no result: TRPV1 agonist, TRPV1 PAM)
CCn1c(SCC(=O)Nc2sc(C)c(C)c2C#N)nnc1C(C)C	none
NS(=O)(=O)c1ccc(NC(=O)c2ccc3c(c2)OCO3)cc1	TRPV1 agonist inconclusive
CCc1ccc(C(C)NC(=S)NCc2ccc(F)cc2)cc1 (stereo not drawn)	TRPV1 agonist inconclusive
Cc1ccc2nc(NC(=O)C3CCN(S(=O)(=O)c4cccs4)CC3)sc2c1	KCNH2 3.1 block -80

Source: PubChem (National Center for Advancing Translational Sciences (NCATS))
